Tau fibril ThT = inhibitors of human tau fibril formation, thioflavin T binding; P10636; recombinant tau K18 P301L, heparin-induced fibrillization, ThT fluorescence; Potency, µM (top dose mostly 57.4 µM), for inactives: top-dose activity, negative = inhibition, actives largely listed as inhibitors; 2.1% of 270,000 active; AID 1460; further: potency means the concentration at half of the fitted maximal effect; on the % scale 0 is the no-effect control and ±100 the full control effect; nearly all actives have a fitted effect of over 55% in size
Target sequence (P10636 561-689 P618L limits assumed): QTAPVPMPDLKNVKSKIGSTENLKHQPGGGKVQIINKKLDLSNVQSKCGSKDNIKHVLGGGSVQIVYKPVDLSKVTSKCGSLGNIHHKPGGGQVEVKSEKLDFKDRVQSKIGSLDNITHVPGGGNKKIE
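K18 P301L tau (15 uM + 0.24 uM Alexa 594-tagged), heparin 20 uM, NaOAc pH 7, 6 h 37 C; ThT 30 uM, 1 h RT, ex 450/em 510 nm.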
CBFb RUNX1 block = CBF-beta/RUNX1 interaction disruption; AID 1477; 230,000 tested, under 10 active; Q01196+Q13951; AlphaScreen CBFb-His/RUNX1-biotin binding, biochemical; Potency, µM (series often up to 59.8 µM), without a hit: at the highest dose activity, negative = inhibition, usual class: inhibitors; further: % of control where 0% means no effect
Target sequence (Q01196 whole entry, looked up): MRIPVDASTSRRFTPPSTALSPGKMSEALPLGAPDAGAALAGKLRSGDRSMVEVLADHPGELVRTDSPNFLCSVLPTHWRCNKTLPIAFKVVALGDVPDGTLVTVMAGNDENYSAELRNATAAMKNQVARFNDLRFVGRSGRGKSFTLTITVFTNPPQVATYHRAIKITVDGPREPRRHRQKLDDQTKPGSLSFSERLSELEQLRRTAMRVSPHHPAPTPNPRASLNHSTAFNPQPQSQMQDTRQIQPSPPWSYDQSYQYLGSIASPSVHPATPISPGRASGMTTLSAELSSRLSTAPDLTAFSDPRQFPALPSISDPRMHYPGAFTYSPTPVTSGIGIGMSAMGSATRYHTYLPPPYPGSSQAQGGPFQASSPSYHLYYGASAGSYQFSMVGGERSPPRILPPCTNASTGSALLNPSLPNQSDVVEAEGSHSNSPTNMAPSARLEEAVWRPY
Target sequence (Q13951 whole entry, looked up): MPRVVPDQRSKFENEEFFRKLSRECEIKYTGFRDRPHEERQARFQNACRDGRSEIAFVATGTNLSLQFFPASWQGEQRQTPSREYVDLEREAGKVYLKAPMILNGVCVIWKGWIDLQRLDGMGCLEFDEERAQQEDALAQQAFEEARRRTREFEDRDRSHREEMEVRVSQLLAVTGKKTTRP
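Interaction loss through any mechanism counts as activity. Pre-formed complex of His-CBF-beta and biotin-RUNX1 (30 nM apiece) is incubated with compound 15 min, then with 50 ng nickel and 50 ng streptavidin beads for 90 min before AlphaScreen detection.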
LMNA splice mod = modulators of lamin A splicing | 0.01% of 200,000 active | Potency, µM (top dose mostly 46.1 µM), inactives show top-dose ratio change, negative = inhibition, actives largely listed as inhibitors | HeLa LMNA splicing GFP/RFP minigene ratio, 48 h; active means well fitted inhibition curve with a large enough effect in the signal ratio, with a control signal flat, not every such curve was filed as active; inconclusive means small, poorly fitted or top-dose-only effect, or effect the other way, or a change in a side signal; the % refers to the signal ratio; further: potency means the concentration at half of the fitted maximal effect; on the % scale 0 is the no-effect control and ±100 the full control effect
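S3 HeLa cells stably expressing lamin A-EGFP splicing minigene plus DsRed2, 600 cells/well, 48 h compound exposure at 37C. Laser-scanning cytometry; analysed as GFP (500-530 nm)/RFP (575-640 nm) total intensity ratio; 0.5% DMSO vehicle.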
KDM4E inh = blocks human JMJD2E demethylase activity. JMJD2E catalytic domain, FDH-coupled NADH fluorescence (FDH is formaldehyde dehydrogenase). AID 2147. Potency, µM (highest dose often 57.1 µM), for inactives: at the highest dose activity change, negative = inhibition, hits mostly inhibitors. 1.6% of 230,000 active. B2RXH2; active means well fitted inhibition curve with a large enough effect, not every such curve was filed as active; inconclusive means small, poorly fitted or top-dose-only effect, or another doubt; inactive means no such curve, though single readings can be large or run the other way;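 further: potency means the concentration at half of the fitted maximal effect; 0% = wells with enzyme and -100% = buffer wells without enzyme; nearly all actives have a fitted effect of over 50% in size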
Tau FP inhib = inhibitors of human tau fibril formation; P10636; K18 P301L tau heparin fibrillization, Alexa594 FP, 6 h; Potency, µM (series often up to 57.7 µM), for the others: at the top dose activity, negative = inhibition, usual class: inhibitors; 0.39% of 280,000 active; further: potency means the concentration at half of the fitted maximal effect; on the % scale 0 is the no-effect control and ±100 the full control effect; nearly all actives have a fitted effect of over 55% in size
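Human tau K18 […] P301L fragment, 15 uM unlabeled plus 0.24 uM Alexa 594-labeled tau (final), with compound and 20 uM heparin in 100 mM sodium acetate pH 7; 6 hr at 37 C, then Alexa 594 FP read.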
Tau fluor counter = counter-screen for tau fibril formation inhibitors. tau K18 P301L (four-repeat tau fragment) Alexa594 fluorescence, heparin fibrillization. Potency, µM (highest dose often 57.7 µM), without a hit: at the highest dose activity change, negative = decrease. 0.93% of 280,000 active; further: potency means the concentration at half of the fitted maximal effect; on the % scale 0 is the no-effect control and ±100 the full control effect; nearly all actives have a fitted effect of over 55% in size
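Human K18 P301L tau (15 uM unlabeled plus 0.24 uM Alexa 594-labeled, final) in 100 mM sodium acetate pH 7 was mixed with compound and 20 uM heparin and incubated 6 hr at 37 C.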
* hit, by the source's call; ? = inconclusive; / = no result given; [ ] = another dose, or the depositor's remark. Rows were chosen to be rich in hits. Some 3.2% of all compounds tested hit in one or more screens of this group. Unless noted, the call rests on the fitted dose curve; in most records, active means well fitted curve in the direction sought with a large enough effect; inconclusive means small, poorly fitted or top-dose-only effect, or another doubt; inactive means no such curve, though single readings can be large; an effect the other way counts as inactive or inconclusive.

SMILES | Tau fibril ThT | CBFb RUNX1 block | LMNA splice mod | KDM4E inh | Tau FP inhib | Tau fluor counter
Oc1c(C=Nc2ccc(Cl)cn2)sc2ccccc12 | ? | 3% | / | ? | 5% | -14%
Cc1oc(/N=C/c2c(O)ccc3ccccc23)c(C#N)c1C | 18µM* | 0% | 3% | ? | ? | -30%
CCOC(=O)c1sc(N2N=C(C)/C(=C\c3ccc(OCC(=O)OC)cc3)C2=O)nc1C | ? | -10% | ? | 22µM* | 12% | -19%
Cc1ccc(C)c(S(=O)(=O)c2nnn3c2nc(NCc2ccc4c(c2)OCO4)c2sccc23)c1 | 19% | / | / | / | -16% | ?
CC(=O)Nc1ccc(NC(=O)CC2Nc3cccc4cccc(c34)NC2=O)cc1 (centres undefined) | ? | -7% | -5% | -10% | 11% | ?
Cc1[nH]c2ccccc2c1/C=N\NC(=O)CNc1ccc2c(c1)OCO2 | 16µM* | -10% | -7% | -13% | -2% | ?
COc1cc(-c2cc(OC)c3c(C)oc(C)c3c(=O)c2)ccc1OC(=O)c1cccc(Cl)c1 | -13% | / | ? | / | 3% | -8%
CCc1nc(-c2cc(S(=O)(=O)N3CCN(c4ccc(F)cc4)CC3)ccc2OC)no1 | -10% | / | / | / | 9% | -19%
COc1ccccc1Nc1cc(C(=O)NCCCN2CCOCC2)c2ccccc2n1 | -5% | -1% | 10% | -5% | 6% | -24%
CCOc1ccc(N(CC)C(=O)CSc2n[nH]c(-c3ccccc3)n2)cc1 | -4% | / | ? | / | 2% | -13%
Oc1ccc(CN2CCN(Cc3ccccc3)CC2)c2cccnc12 | -6% | 6% | -2% | -3% | -2% | -8%
Cc1cc2c(c(=O)o1)C(c1ccc([N+](=O)[O-])o1)C(C#N)=C(N)O2 (centres undefined) | 14µM* | ? | / | ? | ? | -25%
CN(C)c1ccc(NC(=O)CN2CCC(N3CCCCC3)CC2)cc1 | -10% | -1% | 24% | 32µM* | -3% | 0%
COC(=O)C1=C(C(=O)OC)[C@@H]2N(C)c3ccc(OC)cc3[C@@]23C[C@@H](C(=O)OC)N(C(C)=O)C3=N1 | -2%[11.5 µM] | 0%[13.1 µM] | -20%[9.22 µM] | 7%[11.4 µM] | 1%[11.6 µM] | -11%[11.6 µM]
CCCCC[C@H](O)/C=C/C=C\C=C\[C@@H](O)C/C=C\CCCC(=O)O | -4% | 13% | / | -7% | 1% | -1%
Cc1nc(C)c(-c2csc(Nc3cccc(O)c3)n2)s1 | 4.5µM* | -9% | ? | ? | ? | 18µM*[quencher]
O=C(O)c1ccc(N/N=C/c2cccc3cccnc23)cc1 | / | 10% | / | ? | 7% | -17%
C=C(Nc1ccc(OCC)cc1)Nc1ccc(OCC)cc1 | -10% | -6% | ? | / | 4% | -10%
O=C(Nc1ccc(Cl)cc1)Nc1nc(-c2ccccc2O)cs1 | 4% | 10% | / | 9% | ? | 3.5µM*[quencher]
CCCCC(=O)Nc1nc(C)c(-c2csc(Nc3ccccc3OC)n2)s1 | ? | -11% | 6% | 8% | 13% | 16µM*[quencher]
C=CCCC/C=C(/C)C(OCc1ccc(OC)cc1)C(CC/C=C(\C)C(N)=O)OC (centres undefined) | ? | -1%[13.1 µM] | / | / | -3%[11.6 µM] | -15%[11.6 µM]
COCCNC(=O)CSc1nnc2c(Cl)cc(Cl)cn12 | 13µM* | 2% | ? | 2% | 25µM* | -22%
Brc1ccc(C=Nc2ccc(Nc3ccccc3)cc2)s1 | 10µM* | -4% | ? | -3% | ? | 11µM*[quencher]
COc1ccc(/C=C/C(=O)Nc2ccncc2)cc1OC | 1% | 16% | -7%[46 µM] | -1% | -4%[2.34 µM] | -2%[2.34 µM]
Cc1cc(C2=NNC(=Nc3ccc(S(=O)(=O)N4CCOCC4)cc3)SC2)c(C)n1C | ? | 8% | / | 8.9µM* | -6% | -29%
SMILES | Tau fibril ThT | CBFb RUNX1 block | LMNA splice mod | KDM4E inh | Tau FP inhib | Tau fluor counter
N#C/C(=C/c1ccc(N2CCOCC2)o1)c1ccc(Br)cc1 | 14µM* | -20% | 9% | ? | ? | ?
Nc1c(C(=O)Nc2ccc(S(=O)(=O)N3CCCC3)cc2)sc2nc3ccc(OC(F)(F)F)cc3cc12 | 5.6µM* | 1% | ? | 1% | 13% | -25%
NC(Cc1ccc(O)c(O)c1)C(=O)O (centres undefined) | 11µM* | / | / | ? | 25µM* | 18µM*[quencher]
CCOc1ccc(CCNC(=O)CCCc2nnc3n(CC)c(=O)c4sccc4n23)cc1 | 1% | / | / | / | -2% | -2%
O=C1/C(=C/c2ccncc2)CCc2ccccc21 | / | 4% | / | 0% | 6% | 3%
Oc1ccc(-c2csc(Nc3ncccn3)n2)cc1O | 11µM* | -16% | -7%[46 µM] | 28µM* | 18% | ?
COc1ccc(CCNC(=O)C(C)n2nc(C)c3sc4ccccc4c3c2=O)cc1OC (centres undefined) | 18% | / | / | / | ? | -19%
CCCCCc1cc(=O)oc2c(C(CCN3CCCC3)c3cc(OC)c(OC)c(OC)c3)c(OC)cc(OC)c12 (centres undefined) | ? | 3% | / | 22µM* | 0% | 5%
CCC(C)C1=CC(=Nc2c(C)n(C)n(-c3ccccc3)c2=O)C=C(C(C)CC)C1=O (centres undefined) | ? | -7% | / | -2% | 2% | -22%
Cc1nn(C)c(Sc2ccccc2N)c1[N+](=O)[O-] | 32µM* | -6% | / | ? | ? | -18%

High-throughput results (PubChem)
